# Non-standard residues stand in square brackets, D forms with d. Residues, ends and D or L forms follow the SMILES beside them. *: point of attachment. Nva = CCC[C@H](N)C(=O)O; Cbz = O=C(OCc1ccccc1)*
# Test: qHTS profiling of the MIPE4 collection as inhibitors of Plasmodium falciparum (3D7) proliferation (AID 743344);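 also: scaled between DMSO vehicle wells and 0.29 µM artemisinin as full inhibition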
# Settings: P. falciparum 3D7 in erythrocytes, SYBR Green DNA fluorescence, 72 h; at 28.5 µM unless noted
# How it was run: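 Parasite DNA was quantified by SYBR Green I fluorescence (ex 485, em 535 nm) after overnight lysis in saponin/Triton buffer at room temperature. Cultures at 0.3% parasitemia and 2.5% hematocrit were first exposed to compound for 72 h at 37 C; signals were normalised to artemisinin (0.29 uM) and vehicle wells.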
row,Compound,"parasite growth, % of DMSO control [%]"
1,O=S(=O)(O)CCSSCCS(=O)(=O)O,79.5
2,Cc1cc(C(=O)NOCCO)c(Nc2ccc(I)cc2F)n(C)c1=O,51.4
3,Nc1nc(N)c2nc(-c3cccc(O)c3)c(-c3cccc(O)c3)nc2n1,15.5
4,CN[C@H]1[C@@H](O)[C@@H]2O[C@@H]3O[C@H](C)CC(=O)[C@]3(O)O[C@@H]2[C@@H](NC)[C@H]1O,6.52
5,Cc1ncc(-c2ccnc(Nc3ccc(S(C)(=O)=O)cc3)n2)n1C(C)C,6.84
6,C[C@H](NC(=O)Cc1cc(F)cc(F)c1)C(=O)N[C@H](C(=O)OC(C)(C)C)c1ccccc1,74.2
7,CCc1cnn2c(NCc3ccc[n+]([O-])c3)cc(N3CCCC[C@@H]3CCO)nc12,14.9
8,O=C(NNC(=O)c1ccc(CNS(=O)(=O)c2ccc(F)c(Cl)c2)cc1)c1ccccc1,371
9,CC(C)c1cc(C(C)C)c(CC(=O)NS(=O)(=O)Oc2c(C(C)C)cccc2C(C)C)c(C(C)C)c1,82.5
10,CCc1nc(-c2cccc(C)c2)c(-c2ccnc(NC(=O)c3ccccc3)c2)s1,21.9
11,C=CC(=O)Nc1cccc(Nc2nc(NC3CCC(N(C)C)CC3)nc3c2ncn3C(C)C)c1 (stereo not drawn),10.5
12,C#C[C@]1(O)CC[C@@H]2[C@@H]3CCC4=CC(=O)CC[C@@H]4[C@H]3CC[C@@]21CC,28
13,Cc1cnc(Nc2ccc(N3CCN(C)CC3)cc2)nc1Nc1cccc(S(=O)(=O)NC(C)(C)C)c1,5.3
14,Cc1cncc2cccc(S(=O)(=O)N3CCCN(C(=O)CN)C[C@@H]3C)c12,85.8
15,c1ccc(CNc2nc(NCc3ccccc3)c3ccccc3n2)cc1,5.75
16,Cn1cc(-c2cnn3c(N)c(Br)c([C@H]4CCCNC4)nc23)cn1,7.85
17,COc1ccc(C(C)=O)c(O)c1,86.4

row,Compound,"parasite growth, % of DMSO control [%]"
1,C#Cc1cccc(Nc2ncnc3cc(OCCOC)c(OCCO)cc23)c1,6.81
2,O=C(c1ccc(F)cc1)N1CCC[C@H](c2nc(-c3ccc(F)cc3)no2)C1,74.1
3,CC(C)NC[C@@H](C(=O)N1CCN(c2ncnc3c2[C@H](C)C[C@H]3O)CC1)c1ccc(Cl)cc1,5.13
4,CCOC(=O)C=C[C@H](C[C@@H]1CCNC1=O)NC(=O)[C@@H](CC(=O)[C@@H](NC(=O)c1cc(C)on1)C(C)C)Cc1ccc(F)cc1,22
5,OCc1ccccc1O[C@@H]1O[C@H](CO)[C@H](O)[C@H](O)[C@H]1O,95.9
6,CCCCCN=C(N)NN=Cc1c[nH]c2ccc(OC)cc12,7.63
7,COC(=O)C=CC(=O)OC,76.2
8,CON=C(C(=O)N[C@@H]1C(=O)N2C(C(=O)O)=C(CSC(=O)c3ccco3)CS[C@H]12)c1csc(N)n1,88.2
9,CC(C)c1cnn2c(NCc3ccccc3)cc(NCCCCCCN)nc12,6.96
10,CCOC(=O)N1CCN([N+]([O-])=NOc2ccc([N+](=O)[O-])cc2C#N)CC1,10.5
11,OCC(O)C(O)C(O)CO (stereo not drawn),88.8
12,CC1(C)O[C@@H]2C[C@H]3[C@@H]4CCC5=CC(=O)C=C[C@]5(C)[C@@H]4[C@@H](O)C[C@]3(C)[C@]2(C(=O)CO)O1,7.1
13,CCc1ccc(C(=O)Nc2cc(CN3CCN(C)CC3)cc(C(F)(F)F)c2)cc1C#Cc1cnc2ccnn2c1,5.7
14,CCC[C@@H](C=O)NC(=O)[C@H](CC(C)C)NC(=O)[C@H](CC(C)C)NC(=O)OCc1ccccc1 (Cbz-Leu-Leu-[Nva]-aldehyde),4.86
15,CC(O)(C#Cc1ccc2c(c1)N(c1nc(N)ncc1Cl)CC2)c1nccs1 (stereo not drawn),11.7
16,O=C1NC(O)CCN1[C@@H]1O[C@H](CO)[C@H](O)[C@H]1O (stereo partly drawn),98.9
